In all, about 200,000 compounds went through this assay and about 3,000 (1.5%) were called active. Shown is part of a subset that was picked to be rich in actives. Unmarked numbers belong to inactive results.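 Rule for the calls: active = inhibition above about 50% when tested at 10 µM (limit read from the data); inactive = the rest.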
target: Luciferin 4-monooxygenase (Photinus pyralis) (UniProt P08659); experiment: inhibition of purified FLuc reporter enzyme – biochemical, luminescence, ATPLite, artefact control for luciferase-based inhibitor screens, primary screen (AID 1006); details: ATPLite firefly luciferase biochemical luminescence, 10 min; at 10 µM; active compounds read high
Sequence (P08659 whole entry, looked up): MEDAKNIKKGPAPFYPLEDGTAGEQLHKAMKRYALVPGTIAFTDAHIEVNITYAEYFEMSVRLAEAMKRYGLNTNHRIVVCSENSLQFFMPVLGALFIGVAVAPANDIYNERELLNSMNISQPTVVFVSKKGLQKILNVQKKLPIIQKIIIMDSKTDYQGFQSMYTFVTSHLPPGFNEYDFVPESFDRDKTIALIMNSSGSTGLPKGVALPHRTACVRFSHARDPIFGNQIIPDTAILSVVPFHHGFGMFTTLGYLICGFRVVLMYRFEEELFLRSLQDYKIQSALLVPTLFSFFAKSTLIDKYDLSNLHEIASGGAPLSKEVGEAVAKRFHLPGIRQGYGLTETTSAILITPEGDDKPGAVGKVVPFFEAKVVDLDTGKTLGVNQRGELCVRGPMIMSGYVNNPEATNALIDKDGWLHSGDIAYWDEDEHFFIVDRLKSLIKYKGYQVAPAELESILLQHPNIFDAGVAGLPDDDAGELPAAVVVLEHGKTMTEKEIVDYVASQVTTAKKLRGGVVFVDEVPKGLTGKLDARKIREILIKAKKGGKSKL

SMILES | inhibition
O=c1c2ccccc2nc2n1C1(CCCCC1)Cc1ccccc1-2 | -6.3%
COc1ccc(OC)c(S(=O)(=O)Nc2cccc(-c3ccc4nncn4n3)c2)c1 | -2.6%
c1ccc2c(NC3C4CC5CC(C4)CC3C5)nc(N3CCOCC3)nc2c1 (configuration not stated) | -8.2%
COc1ccc(C(=O)NCC(=O)N/N=C/c2ccc([N+](=O)[O-])s2)cc1OC | 2.8%
O=C1CCCc2c1nc(-c1cccc(Cl)c1)n2O | -1.6%
COc1ccc(/C=N/Nc2nc3ccccc3o2)cc1OC | 11.5%
S=C(NCCc1ccccc1)N1CCCCC1 | 9.6%
NC(=O)C1CCN(C(=O)COc2cccc3cccnc23)CC1 | -10%
N/C(=N\OC(=O)CC1CCCCC1)c1ccccc1 | 90.2% (active)
Nc1ncc(-c2cc3ccccc3oc2=O)s1 | 32.1%
COc1ccc(-n2ncc3c(N4CCc5ccccc54)ncnc32)cc1 | 41.9%
CC1=NN(C(=O)c2ccc(Br)cc2)C(O)(c2ccccc2)C1 (configuration not stated) | -3.1%
c1csc(-c2nnc(COc3ccc4c(c3)OCO4)o2)c1 | 5.4%
COC(=O)C1C(=O)c2c([nH]c(C(=O)OCCSC)c2C)CC1C (configuration not stated) | 50.1% (active)
CCOC(=O)CSc1nnc(-c2ccc([N+](=O)[O-])cc2)o1 | 3%
CC(=O)Nc1ccc(-c2csc(NC(=O)Nc3ccccc3)n2)cc1 | -0.4%
Cc1ccc(-c2cc(C(=O)NCc3cn(C)nc3C)c3cc(Br)ccc3n2)cc1 | 10.9%
Cc1ccc(C)c(N2C(=O)CS/C2=N\NC(=O)c2ccccc2Cl)c1 | -0.5%
CCn1c(/C=N/NC(=O)c2ccc(OC)cc2)nc2ccccc21 | 8.7%
COc1ccc(C(=O)Nc2ccccc2C(=O)N/N=C/c2ccc(O)c(OC)c2)cc1 | 98.3% (active)
Cc1ccc(S(=O)(=O)/N=C(/Nc2ccccn2)c2ccc(Cl)cc2)cc1 | -1.5%
CCCCN(C)CCNC(=O)CSCc1ccc(C)cc1 | -9.7%
COc1ccc(/C=N/NC(=O)c2ccncc2)cc1CN1CCCc2ccccc21 | -8.3%
O=C(O)COc1ccc(-c2nccc(-c3cccs3)n2)cc1 | 77.5% (active)
CCN(CC)c1ccc(/C=N/Nc2nc(C)cc(=O)[nH]2)cc1 | 26.8%
Cc1ccc(SCCC(=O)NC(C(C)C)C(C)C)cc1 | -8.1%

SMILES | inhibition
Cn1cc([N+](=O)[O-])c(C(=O)Nc2cnn(Cc3ccc(F)cc3)c2)n1 | -8.5%
CCOc1ccc(-c2ccc(SCC(=O)N3CCOCC3)nn2)cc1 | 84.4% (active)
Cc1ccc(-n2c(C)cc(C(=O)CN3C(=O)C(=O)N(C4CCCC4)C3=O)c2C)cc1 | -7.1%
O=C(CC(=O)N/N=C\c1cccc(Cl)c1Cl)NCc1ccccc1 | -7.3%
O=C(CCC(=O)Nc1ccccc1)N/N=C/c1ccccc1F | -1.2%
Cc1cccc(-n2c(C)cc(/C=N\NC(=O)c3cccs3)c2C)c1 | 50.3% (active)
O=C(COC(=O)C1CCCCC1)Nc1ccc([N+](=O)[O-])cc1 | 2.8%
CC(=O)Nc1ccc(-c2cn3cccnc3n2)cc1 | 6.6%
CC(C)CCC(C)NC(=O)c1ccc2nccnc2c1 (configuration not stated) | 2.8%
COc1ccc(Nc2ncc(F)c(N3CCOCC3)n2)cc1 | 75.2% (active)
CN(c1cccc(NC(=O)Nc2ccc(Cl)cc2)c1)S(C)(=O)=O | 50.6% (active)
CC(=O)Nc1ccc(/C=N/NC(=O)c2cccs2)cc1 | 42.4%
Cn1cnnc1SCC(=O)NNC(=O)COc1ccc(Br)cc1 | 3.3%
COc1cc(SC)ccc1C(=O)NCCOc1ccccc1Cl | -0.8%
Cc1ccc(N(C(=O)c2sc(C)nc2C)C(C(=O)NC(C)(C)C)c2ccncc2)cc1 (configuration not stated) | -4.2%
COc1cccc(/C=N\NC(=O)C2=NNC(=O)C2C)c1O (configuration not stated) | 83.5% (active)
CCOc1ccc(-n2cnnn2)cc1S(=O)(=O)N1CCC(C)CC1C (configuration not stated) | -3.6%
CC(=O)c1cc(-c2ccccc2)n(CCC(=O)NC2CCCCCC2)c1C | -5.1%
N#CC1(C#N)C(C(=O)C23CC4CC(CC(C4)C2)C3)C12CCOCC2 (configuration not stated) | -9.2%
Cc1ccc(S(=O)(=O)N(CC(=O)Nc2cccc([N+](=O)[O-])c2)Cc2ccc(Cl)cc2)cc1 | -6.1%
CCOc1ccc(C(=O)Nc2cccc(-c3ccc4nncn4n3)c2)cc1 | 37.7%
COc1ccc(OC)c(/C=C/C(=O)OCC(=O)Nc2ccc3c(c2)OCCO3)c1 | 0.6%
Cc1[nH]n(-c2ccccc2)c(=O)c1/C=N/NC(=O)c1ccoc1C | 20.6%
CC(=O)Oc1ccc(C(=O)Nc2nccs2)cc1 | 54.1% (active)
COc1ccc(C(=O)COC(=O)c2ccc3ccccc3n2)cc1 | 19.4%
Cc1ccccc1N1C(=O)C(Oc2ccc(Cl)cc2)C1CNCC1CCCO1 (configuration not stated) | -3.1%

SMILES | inhibition
CCOC(=O)c1ccc(NC(=O)C2CC(=O)Nc3nc4ccccc4n32)cc1 (configuration not stated) | 0.7%
O=C(Nc1nnc(C2CC2)s1)c1ccccn1 | 63.4% (active)
COc1cc(C(=O)Nc2nccs2)cc(OC)c1OC | -0.7%
Cc1cc(Cl)ccc1NC(=S)N1CCC(C(N)=O)(N2CCCCC2)CC1 | -2.1%
Cc1nc(N2CCOCC2)sc1C(=O)NN | 0.3%
CSc1ccc(/C=N/N2CCN(Cc3ccccc3Cl)CC2)cc1 | -7.8%
CCOc1ccc(/C=N/NC(=O)C(C)Sc2ccccn2)cc1OCC (configuration not stated) | -6%
CCc1ccc(Oc2nc([N+](=O)[O-])nn2C)cc1 | -9.5%
CCOC(=O)c1c(C)[nH]c2c1-c1ccccc1C(=O)C2=O | -5.3%
COc1cccc(C(=O)Nc2cccnc2)c1OC | -1.1%
O=C(COC(=O)c1n[nH]c2ccccc12)NCc1ccccc1 | -1.4%
COc1ccc(C2=NOC(COC(=O)c3ccc4ccccc4n3)C2)cc1 (configuration not stated) | 3.5%
O=c1oc2ccccc2cc1-c1cn(-c2ccccc2)c(=S)[nH]1 | 90.1% (active)
O=C(Nc1ccn(Cc2ccc(F)cc2)n1)c1ccncc1 | 0.9%
O=C(c1cncc(Br)c1)N1CCN(c2ccc([N+](=O)[O-])cc2)CC1 | -0.9%
COc1cccc(OC)c1C(=O)NC(=S)NCc1ccco1 | -2.1%
COc1ccc(C(=O)Nc2ccccc2C(=O)N/N=C/c2ccccc2OC)cc1 | 97.8% (active)
FC(F)(F)c1nc2ccccc2nc1N/N=C/c1ccc(Cl)cc1 | 8.5%
Cc1ccc(S(=O)(=O)N2CCC(C(=O)NCC3CCCO3)CC2)cc1 (configuration not stated) | -6.3%
CC(C)C(=O)Nc1cccc(C(=O)Nc2ccc3c(c2)OCO3)c1 | 33%
COc1ccc(/C=N/Nc2nc3ccccc3c(=O)[nH]2)cc1 | 59.4% (active)
Cc1nn(Cc2ccc(Cl)cc2)c(Cl)c1/C=N/NC(=O)c1cccnc1 | -5.5%
COc1cc(SC)ccc1C(=O)Nc1cc(C)ccn1 | 80.7% (active)
NC(=NC(=O)c1ccccc1)N1CCOCC1 | 0.1%
CC(=O)n1c(C=Nc2ccccc2)c(O)c2ccccc21 | 61.6% (active)
O=[N+]([O-])c1cc(Br)c(O)c(/C=N/Nc2nc3ccccc3s2)c1 | 1.1%

SMILES | inhibition
O=C(C1CCCN1S(=O)(=O)c1ccc(Br)cc1)N1CCOCC1 (configuration not stated) | 0.6%
CC(Oc1ccc(Br)cc1Br)C(=O)NC1CCCC1 (configuration not stated) | -6.3%
COc1cccc(/C=N/Nc2cc(C)nc(-c3ccccc3O)n2)c1O | 9.6%
C/C(=N/N1CCN(Cc2cccc3ccccc23)CC1)c1cccnc1 | -5.7%
Cc1ccc(N(CC(=O)Nc2cccc(N(C)S(C)(=O)=O)c2)S(C)(=O)=O)cc1 | 1.1%
C(=N\Nc1ccc2ccccc2n1)/c1ccc2c(c1)OCO2 | 87.4% (active)
COc1cc(OC)c(C2=NOC(C(=O)Nc3c(C)n(C)n(-c4ccccc4)c3=O)C2)cc1Cl (configuration not stated) | -5.5%
CC1CN(C(=S)SCC(=O)c2ccccc2)CC(C)O1 (configuration not stated) | 4.3%
CCCCNC(=O)N1CCN(S(C)(=O)=O)CC1 | -1.2%
Cc1ccc(-c2noc(CCC(N)=O)n2)cc1 | 0.2%
Cc1cc(C)nc(SCC(=O)N(C)C)n1 | -4.6%
COc1ccc(C2=NOC3(CC(=O)N(c4ccc(C)cc4)C3=O)C2)cc1 (configuration not stated) | -1.7%
Cc1cc(=O)oc(C)c1C(=O)N1CCCCC1 | -6.7%
Nc1nnc(SCC(=O)OCc2ccc(Cl)c(Cl)c2)s1 | -3.7%
CCOc1ccc(-c2n[nH]c(C)c2-c2ccccn2)c(O)c1 | -3.7%
COC(=O)CSc1nccc(-c2cccs2)n1 | 3.7%
C=CCn1c(C)cc(C(=O)CN2C(=O)c3ccccc3C2=O)c1C | 57.4% (active)
O=c1oc2ccccc2cc1-c1csc(Nc2ccc(O)cc2)n1 | 17.8%
CCc1ccc(N2CC(O)=C(c3nc4ccccc4c(=O)[nH]3)C2=N)cc1 | 1.7%
CC(C)N(Cc1nc(-c2ccc3c(c2)OCO3)no1)CC1CCC(=O)N1 (configuration not stated) | -8.8%
CSCc1ccc(C(=O)Nc2cc(C)cc(C)c2)cc1 | 77.9% (active)
O=C(NCC(O)c1ccc([N+](=O)[O-])cc1)C1CCCCC1 (configuration not stated) | -2.2%
Cc1ccc(C(=O)N/C(=C/c2cccs2)C(=O)NCC2CCCO2)cc1 (configuration not stated) | 0.4%
C=CCn1c(C)cc(C2=NNC(=NCC)SC2)c1C | 96.5% (active)

Reference: PubChem BioAssay AID1006 (Sanford-Burnham Center for Chemical Genomics, 2008)
